Measurements published in article PMC5540273 (PLoS ONE, 2017).

Tests used:
Settings in all cases: concentration: 1 μM, replicates: in singlicate; n = 1
MEK5 = system: T1, MEK5
T1 construct: gene MAP2K5

MEK6 = system: T2, MEK6
T2 construct: gene MAP2K6

MELK = system: MELK
MERTK = system: MERTK
MET = system: MET
MINK = system: T3, MINK
T3 construct: gene MINK1

MKK7 = system: MKK7
MKNK1 = system: MKNK1
MKNK2 = system: MKNK2
MLCK = system: T4, MLCK
T4 construct: gene MYLK3

MLK1 = system: T5, MLK1
T5 construct: gene MAP3K9

MLK2 = system: MLK2
MLK3 = system: MLK3
MRCKA = system: MRCKA
MRCKB = system: T6, MRCKB
T6 construct: gene CDC42BPB

MST1R = system: MST1R
MST1 = system: T7, MST1
T7 construct: gene STK4

MST2 = system: T8, MST2
T8 construct: gene STK3

MST3 = system: T9, MST3
T9 construct: gene STK24

MST4 = system: MST4
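Also: KINOMEscan kinase panel screen.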

Row | Compound | %Inh (MEK5) [%] | %Inh (MEK6) [%] | %Inh (MELK) [%] | %Inh (MERTK) [%] | %Inh (MET) [%] | %Inh (MINK) [%] | %Inh (MKK7) [%] | %Inh (MKNK1) [%] | %Inh (MKNK2) [%] | %Inh (MLCK) [%] | %Inh (MLK1) [%] | %Inh (MLK2) [%] | %Inh (MLK3) [%] | %Inh (MRCKA) [%] | %Inh (MRCKB) [%] | %Inh (MST1R) [%] | %Inh (MST1) [%] | %Inh (MST2) [%] | %Inh (MST3) [%] | %Inh (MST4) [%]
1 | CC(C)c1nc(-c2cccc(NS(=O)(=O)c3c(F)cccc3F)c2F)c(-c2ccnc(Nc3ccc(N4CCOCC4)nc3)n2)s1 [GSK2008607] | 99.9 | 59 | 81 | 79 | 85 | 60 | 0 | 12 | 96 | 0 | 96.3 | 100 | 92.7 | 0 | 0 | 82 | 55 | 0 | 63 | 39
2 | C[C@@H](Oc1cc(-n2cnc3cc(-c4ccnc(NCCS(C)(=O)=O)c4)ccc32)sc1C(N)=O)c1ccccc1Cl [GSK907232] | 56 | 0 | 0 | 90.9 | 36 | 1 | 0 | 0 | 7 | 0 | 14 | 20 | 42 | 0 | 8 | 57 | 64 | 0 | 0 | 4
3 | Cl.c1ccc(-c2ccc3c(Nc4ccc5[nH]ncc5c4)ccnc3c2)nc1 [GW440137] | 89 | 0 | 15 | 0 | 0 | 43 | 0 | 5 | 18 | 15 | 0 | 27 | 11 | 9 | 0 | 43 | 0 | 28 | 0 | 3
4 | O=C(NC1CCN(c2ccnc(Nc3ccc(F)cc3)n2)C1)c1cc2ccccc2s1 (stereo not shown) [GSK1379716] | 8 | 1 | 0 | 38 | 0 | 0 | 0 | 3 | 7 | 8 | 0 | 0 | 29 | 10 | 5 | 34 | 9 | 0 | 0 | 0
5 | Cc1ccc(S(=O)(=O)Nc2ccc(Nc3nccc(Nc4cccc5[nH]ncc45)n3)cc2)cc1 [GSK581271] | 69 | 0 | 0 | 9 | 0 | 0 | 0 | 0 | 1 | 0 | 0 | 0 | 0 | 7 | 0 | 35 | 46 | 0 | 11 | 0
6 | Cn1cc(-c2ccc3c(c2)CCN3C(=O)Cc2cccc(Cl)c2)c2c(N)ncnc21 [GSK2606590] | 99.8 | 0 | 0 | 79 | 45 | 0 | 28 | 21 | 23 | 6 | 70 | 77 | 73 | 0 | 0 | 38 | 97.2 | 0 | 17 | 19
7 | c1ccc(Oc2ccc(Nc3ccnc4cc(-c5ccc(CNCCN6CCOCC6)o5)ccc34)cc2)nc1 [GW567145] | 100 | 0 | 0 | 9 | 0 | 37 | 0 | 0 | 19 | 10 | 0 | 0 | 0 | 0 | 0 | 16 | 0 | 0 | 11 | 0
8 | Cl.Cl.NCC(NCc1ccc(-c2ccnc3[nH]ccc23)s1)c1ccccc1 (stereo not shown) [GSK1321565] | 43 | 4 | 64 | 74 | 0 | 51 | 0 | 2 | 65 | 6 | 0 | 0 | 7 | 23 | 64 | 12 | 0 | 48 | 0 | 0
9 | Cn1cc(-c2ccc3c(c2)CCN3C(=O)Cc2cccc(F)c2)c2c(N)ncnc21 [GSK2603358] | 99.9 | 0 | 9 | 49 | 61 | 0 | 32 | 2 | 21 | 16 | 20 | 11 | 37 | 5 | 0 | 49 | 95.8 | 69 | 15 | 8
10 | Cl.NC(=O)c1cccc(Nc2nccc(Nc3ccc(Oc4c(Cl)cccc4Cl)c(Cl)c3)n2)c1 [GW659009] | 97.5 | 0 | 0 | 0 | 0 | 90.2 | 17 | 0 | 1 | 0 | 0 | 0 | 0 | 0 | 0 | 3 | 75 | 11 | 0 | 0
11 | COC(=O)Nc1nc2ccc(Oc3ccc(NC(=O)Nc4cc(C(F)(F)F)ccc4F)cc3)cc2n1C.Cl [GW692089] | 15 | 0 | 0 | 94.2 | 62 | 20 | 0 | 75 | 90.2 | 34 | 0 | 0 | 19 | 0 | 0 | 14 | 0 | 0 | 3 | 0
12 | O=c1[nH]cc(-c2ccc(N3CCOCC3)cc2)c2sc(-c3cn[nH]c3)cc12 [GSK2276055] | 8 | 29 | 17 | 7 | 0 | 26 | 0 | 0 | 9 | 19 | 0 | 0 | 0 | 0 | 0 | 31 | 0 | 32 | 29 | 0
13 | CN1CCN(CCCNc2nccc(-c3c(-c4ccc(F)cc4)nn4cc(C(F)(F)F)ccc34)n2)CC1 [GW621581] | 25 | 0 | 0 | 26 | 0 | 17 | 0 | 0 | 1 | 4 | 0 | 22 | 0 | 0 | 0 | 8 | 11 | 0 | 19 | 0
14 | COc1ccc(CNC(=O)NC2CCN(c3ccnc(Nc4ccc(F)cc4)n3)CC2)cc1 [GSK1379788] | 9 | 0 | 0 | 0 | 0 | 0 | 0 | 2 | 0 | 0 | 0 | 0 | 0 | 19 | 0 | 35 | 3 | 0 | 0 | 0
15 | Cl.c1ccc(-c2ccc3c(Nc4ccc5[nH]ccc5c4)ccnc3c2)nc1 [GW440138] | 83 | 0 | 0 | 34 | 0 | 75 | 0 | 2 | 0 | 0 | 0 | 0 | 0 | 6 | 0 | 35 | 0 | 0 | 9 | 0
16 | COCCOCCOc1cc2ncc3c4ccc(C#N)cc4[nH]c3c2cc1OC | 100 | 0 | 54 | 0 | 10 | 90.9 | 0 | 95.4 | 99.7 | 95.8 | 22 | 0 | 53 | 12 | 24 | 0 | 12 | 76 | 0 | 0
17 | COc1cccc(NC(=O)NC2CCN(c3ccnc(Nc4cc(OC)c(OC)c(OC)c4)n3)C2)c1 (stereo not shown) [GSK1379763] | 99.9 | 0 | 0 | 15 | 0 | 0 | 0 | 36 | 65 | 0 | 48 | 0 | 38 | 11 | 60 | 31 | 0 | 3 | 0 | 0
18 | Cc1ccc(C(=O)N2CC[C@@H](O)C2)cc1-n1c(C)cc(OCc2ccc(F)cc2F)c(Br)c1=O | 0 | 0 | 0 | 0 | 0 | 0 | 0 | 0 | 0 | 0 | 0 | 5 | 0 | 0 | 0 | 3 | 0 | 5 | 5 | 0
19 | O=C(Nc1cccc(-c2nn3ccccc3c2-c2ccnc(Nc3cccc(C(F)(F)F)c3)n2)c1)c1c(F)cccc1F [GSK292658] | 80 | 0 | 0 | 37 | 0 | 2 | 0 | 0 | 1 | 0 | 0 | 0 | 0 | 4 | 4 | 0 | 11 | 0 | 0 | 3
20 | COc1cc(Nc2nccc(N3CCC(NC(=O)c4cc5ccccc5s4)C3)n2)cc(OC)c1OC (stereo not shown) [GSK1379760] | 88 | 0 | 15 | 45 | 31 | 0 | 38 | 30 | 21 | 0 | 58 | 46 | 53 | 11 | 0 | 39 | 9 | 0 | 11 | 100
